SKN-1 inh – C. elegans SKN-1 inhibition. 360,000 tested, 0.49% active. inhibition, % at 21.8 µM. C. elegans VP596 Pgst-4::GFP/RFP ratio, acrylamide-induced, 24 h;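 active = interference check ratio from 0.5 to 1.5 plus GFP to RFP signal ratio inhibition reaching or exceeding a fixed threshold, cut at about 30% in these data, passing the limit was not always enough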
NadD block – inhibitors of Staphylococcus aureus NadD; purified NadD enzyme, colorimetric absorbance read-out; inhibition, % at 20 µM; 360,000 tested, 0.78% active; AID 602399; in the data active = inhibition above about 26%
esBAF inh – SWI/SNF esBAF complex inhibition | reporter increase, % at 12.5 µM | AID 602393 | 350,000 tested, 2% active | mouse ES cells, Bmi1-luciferase knock-in reporter, 24 h; 100% = twice the neutral-well signal; in the data active = activation above about 40%; inconclusive = no clear call, values can overlap the other calls;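 note: 0% = median of the plate's neutral control wells and 100% = double that signal; a rise in the Bmi1 reporter signal indicates esBAF inhibition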
SMARCA2 activ – activators of SMARCA2 function. AID 652017. MG213 cells, MMTV-luciferase reporter, dexamethasone, overnight. activation, % at 9.1 µM. 370,000 tested, 1% active; in the data active = activation above about 7.8%;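 note: 0% = vehicle wells and 100% = reference activator wells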
NR3A LBD binder – modulates the human NR3A ligand-binding domain; NR3A LBD differential scanning fluorimetry, Tm shift; 0% = protein alone, 100% = glycine-bound protein; Tm shift relative to glycine control, % at 25 µM; 340,000 tested, 2.5% active;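 active = melting temperature shift of at least 10% of the positive control shift, at one fixed dose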
Vif inh – blocks HIV Vif function. HEK293T cells, Vif self-association by quenched fluorescence, imaging, 24 h. inhibition, % at 7.49 µM. 340,000 tested, 0.35% active; in the data active = inhibition above about 50%, passing the limit was not always enough; inconclusive = no clear call, values can overlap the other calls; inactive = below about 31%
* hit, by the source's call; u = inconclusive; x = not tested or not shown. Sampled rows, rich in hits. Any-hit rate of the full collection: about 5.2%.

SMILES	SKN-1 inh	NadD block	esBAF inh	SMARCA2 activ	NR3A LBD binder	Vif inh
O=C(C[C@@H]1CC[C@H]2[C@@H](COC[C@@H](O)CN2S(=O)(=O)c2ccc(F)cc2)O1)N[C@H]1CCN(Cc2ccccc2)C1	x	x	-3	x	x	x
CC(=O)Nc1ccccc1C(=O)C(=O)Nc1ccc(C)c(F)c1	11	-2	x	5	4	2
O=C(N/N=C/c1ccsc1)c1ccccn1	6	0	13	2	0	11
Clc1ccc(-c2cc3ccccc3[nH]2)cc1	24	-9	81*	2	17*	-2
CC(C)NC(=O)N1C[C@@H]2[C@H](c3ccccc31)[C@H](CO)N2Cc1ccccn1	x	x	0	x	x	x
CCOC(=O)c1c(C)nc(C)c(C(=O)OCC)c1-c1ccccc1	15	-1	x	x	-3	1
Cc1noc(C)c1NC(=O)Nc1ccc2c(c1)C(=O)N(C)[C@@H]1CC[C@H](CC(=O)NCc3ccc(Cl)cc3)O[C@@H]1CO2	x	x	0	x	x	x
CCOC(=O)c1c(C2COc3ccccc3O2)csc1NC(=O)c1ccccc1 (centres undefined)	-10	-6	-5	0	11*	6
CCNC(=O)C[C@@H]1CC[C@@H]2[C@H](COc3ccc(NC(=O)Nc4ccccc4Cl)cc3C(=O)N2C)O1	x	x	4	x	x	x
CC(C)OC(=O)CSc1nc(-c2ccc(F)cc2)nc2ccc(F)cc12	34	5	0	-1	-3	-2
COc1cccc(NC(=O)C[C@@H]2CC[C@H]3[C@H](COc4ccc(NC(=O)C5CCOCC5)cc4C(=O)N3C)O2)c1	x	x	3	x	x	x
COc1ccc(C(=O)Nc2ccc(S(=O)(=O)N3CCOCC3)cc2)cc1[N+](=O)[O-]	-2	5	-1	1	35*	-2
O=C(Nc1ccc(F)c(Cl)c1)c1ccc2sc([C@H]3C[C@H](O)[C@@H](CO)O3)nc2c1	23	-3	62*	-5	x	2
C[C@H](CO)N1C[C@H](C)[C@@H](CN(C)C(=O)Nc2cccc3ccccc23)Oc2ccc(NC(=O)NC3CCCCC3)cc2C1=O	x	x	-1	x	x	x
CCCCOc1ccc(-c2nnn(CC(=O)NCCc3c[nH]c4ccccc34)n2)cc1	12	-2	21	-3	17*	-7
CCOC(=O)Cc1csc(NC(=O)Nc2ccc(C)cc2)n1	-4	-2	x	3	14*	3
O=C(C1CCC(=O)N(C2CCCC2)C1)N1CCC(Oc2cccc(F)c2)CC1 (centres undefined)	-2	-1	-3	-1	18*	-3
CC(C)(C)CNC(=O)c1cccc2c1C(=O)c1ccc(N3CCCC3)cc1S2(=O)=O	-27	3	19	-1	-1	7
CC(=O)N1[C@H](CO)[C@H](c2ccccc2)[C@@H]1CN(C(=O)c1ccccc1)C(C)C	x	x	-4	x	x	x
Cn1c(/C(C#N)=C(\O)c2ccc([N+](=O)[O-])s2)nc2ccccc21	40*	1	23	-3	-1	-3
Cc1ccc(NC(=O)c2cc(-c3cc(C)c(C)cc3O)n[nH]2)cc1C	5	6	12	-1	33*	-13
COc1ccc(OCCCC(=O)Nc2ccc(N3CCOCC3)cc2)cc1	3	-4	x	2	28*	0
O=C(N/N=C/c1cccnc1)c1ccccc1Cl	-20	-8	30	2	0	-7
COc1ccc(NC(=O)CCOc2ccccc2)cc1	5	7	49*	7	-4	2
CCOC(=O)c1cnn(-c2ccccc2)c1NC(=O)c1ccccc1C	2	-5	-8	1	1	54*
SMILES	SKN-1 inh	NadD block	esBAF inh	SMARCA2 activ	NR3A LBD binder	Vif inh
CC(C)c1nc(-c2ccc([N+](=O)[O-])cc2)cs1	53*	3	55*	2	0	-4
CCOC(=O)c1cn(CC)c2cc(N3CCOCC3)c(F)cc2c1=O	40*	-3	-4	-1	0	3
c1ccc2c(c1)cnc1ccccc12	9	-5	5	2	-2	1
O=C1c2ccccc2C(Nc2ccc(S(=O)(=O)N3CCOCC3)cc2)N1c1ccccn1 (centres undefined)	-10	-6	0	3	0	52*
O=C(Nc1nccs1)c1sc2ccccc2c1Cl	-5	-3	x	6	-19	x
CCC(=O)Nc1nc2ccc3nc(C)sc3c2s1	9	3	46*	6	-5	6
CCCc1cc(-c2[nH]ncc2-c2ccc3c(c2)OCCCO3)c(O)cc1O	0	6	-1	-4	12*	-4
CCN(CC)S(=O)(=O)c1cc(C(=O)N=c2sccn2C)ccc1OC	10	-4	0	-2	3	3
N#CCCN(C(=O)CSc1ccc2c(c1)OCCO2)c1ccccc1	0	-6	-1	-4	1	-2
O=C1/C(=C\c2cccc(O)c2)SC(=S)N1Cc1ccccc1	1	-6	0	0	5	4
CC(C)NC(=O)NC1C2CC3CC(C2)CC1C3 (centres undefined)	4	4	-9	1	13*	3
COCCNC(=O)NC1(C(F)(F)F)Oc2ccc(Cl)cc2O1 (centres undefined)	8	5	-12	-5	-1	19
O=C(c1ccco1)N(CCCN1CCOCC1)c1nc(-c2ccc(F)cc2)cs1	6	-1	-5	-2	-4	-4
O=C(CSC1=NS(=O)(=O)c2cc(F)ccc2N1)Nc1ccc(F)cc1	-7	-9	-8	-1	-2	-2
Nc1c(-c2ccc(Cl)cc2)cnn1-c1cccc(C(F)(F)F)c1	-20	-6	68*	-1	2	-16
Cc1ccc(S(=O)(=O)N(C)C[C@@H]2Oc3ccc(NC(=O)Nc4c(C)noc4C)cc3C(=O)N([C@H](C)CO)C[C@@H]2C)cc1	x	x	-6	x	x	x
COc1cccc(-c2ccc3n(c2=O)C[C@@H]2[C@@H](CO)[C@H](C(=O)N(C)C)[C@H]3N2Cc2cncnc2)c1	x	x	-1	x	x	x
O=C(c1cccc(C(F)(F)F)c1)C1CCCN(C(=O)CN2CCOC2=O)C1 (centres undefined)	7	-7	5	-1	11*	12
Cc1c(C(=O)N2CCCCC2)oc2ccc(Br)cc12	17	-2	x	4	-2	-7
COc1ccc(NC(=O)Nc2ccc3c(c2)CC(=O)N([C@H](C)CO)C[C@H](C)[C@@H](CN(C)C(=O)Nc2c(C)noc2C)O3)cc1	x	x	-2	x	x	x
Cc1ccc(Cn2c(=N)c(S(=O)(=O)c3ccc(Br)cc3)cc3c(=O)n4ccccc4nc32)cc1	3	23	-1	x	1	53*

Bioassay records deposited in PubChem by several laboratories.
